Source: the antibiotic and cytotoxicity screens of Wong et al. (2023)
Screen size: about 39,000 compounds; about 3,300 (8.5%) were called active. What follows is part of a selection rich in actives, with near analogues and random picks from the rest.

What follows are compounds tested on HepG2 (assay: cytotoxicity call (relative viability < 0.9)). Settings: 10 µM.

Question: For `O=C(C[C@H]1C=C[C@H](NC(=O)Cc2ccccn2)[C@@H](CO)O1)NCCCN1CCOCC1`, which cytotoxicity call is on record?
Answer: Its cytotoxicity call is “inactive”.

Question: How did the cytotoxicity call turn out when `COc1ccc(S(=O)(=O)Nc2ccc3c(c2)C(=O)N([C@H](C)CO)C[C@@H](C)[C@@H](CN(C)S(=O)(=O)c2cccs2)O3)cc1` was run?
Answer: The cytotoxicity call was “inactive”.

Question: `O=C(C1=C[C@H](c2coc3ccccc3c2=O)C[C@H](OCCCCO)O1)N1CCOCCOCCOCCOCC1` was tested. Which cytotoxicity call did it give?
Answer: Its cytotoxicity call is “inactive”.

Question: With `CCC(C)n1ncn(-c2ccc(N3CCN(c4ccc(OCC5COC(Cn6cncn6)(c6ccc(Cl)cc6Cl)O5)cc4)CC3)cc2)c1=O.Cl.Cl` (stereo not drawn) as the compound, how does the cytotoxicity call read?
Answer: The cytotoxicity call was “active”.

Question: How did the cytotoxicity call turn out when `CC(C)NC(=O)Nc1ccc2c(c1)C(=O)N([C@@H](C)CO)C[C@H](C)[C@@H](CN(C)S(C)(=O)=O)OCCCC[C@H](C)O2` was run?
Answer: Its cytotoxicity call is “inactive”.

Question: For `C[C@H](CO)N1C[C@H](C)[C@H](CN(C)Cc2ccc(-c3ccccc3)cc2)Oc2ccc(NC(=O)Nc3ccccc3)cc2CC1=O`, which cytotoxicity call is on record?
Answer: Its cytotoxicity call is “active”.

Question: `C[C@H](CO)N1C[C@H](C)[C@H](CN(C)C(=O)Nc2ccc3c(c2)OCO3)OCCCC[C@H](C)Oc2ccc(NS(=O)(=O)c3ccc(F)cc3)cc2C1=O` was tested. Which cytotoxicity call did it give?
Answer: Its cytotoxicity call is “inactive”.

Question: For `CCCNC(=O)C[C@H]1CC[C@@H]2[C@H](COc3ccc(NC(=O)c4ccc5c(c4)OCO5)cc3C(=O)N2C)O1`, which cytotoxicity call is on record?
Answer: The cytotoxicity call was “inactive”.

Question: Which cytotoxicity call does the source give for `COc1ccc(NC(=O)N(C)C[C@@H]2OCCCC[C@H](C)Oc3ccc(NS(=O)(=O)c4ccc(Cl)cc4)cc3C(=O)N([C@H](C)CO)C[C@@H]2C)cc1` here?
Answer: Its cytotoxicity call is “inactive”.

Question: For `CCCC(=O)Nc1ccc2c(c1)C(=O)N(C)[C@@H]1CC[C@@H](CC(=O)NCCN3CCCCC3)O[C@H]1CO2`, which cytotoxicity call is on record?
Answer: The cytotoxicity call was “inactive”.

Question: For `C[C@H]1CN([C@@H](C)CO)C(=O)c2cc(NC(=O)CCN3CCOCC3)ccc2O[C@@H]1CN(C)Cc1ccc(C(=O)O)cc1`, which cytotoxicity call is on record?
Answer: Its cytotoxicity call is “inactive”.

Question: Which cytotoxicity call does the source give for `COc1ccc(S(=O)(=O)N(C)C[C@@H]2OCCCC[C@H](C)Oc3ccc(NC(=O)Nc4ccc(F)cc4)cc3C(=O)N([C@H](C)CO)C[C@@H]2C)cc1` here?
Answer: The cytotoxicity call was “inactive”.

Question: Which cytotoxicity call does the source give for `NC(=O)CCN1CCn2c1nc1ccccc12` here?
Answer: Its cytotoxicity call is “inactive”.

Question: For `COc1ccc(S(=O)(=O)Nc2cccc3c2O[C@H](CN(C)Cc2ccc(-c4ccccc4)cc2)[C@H](C)CN([C@H](C)CO)C3=O)cc1`, which cytotoxicity call is on record?
Answer: The cytotoxicity call was “inactive”.

Question: `NC(=O)CSc1nc(N)cc(N)n1` was tested. Which cytotoxicity call did it give?
Answer: The cytotoxicity call was “inactive”.

Question: `CO[C@@H]1CN(C)C(=O)c2ccc(NS(C)(=O)=O)cc2OC[C@@H](C)N(C(=O)CN(C)C)C[C@@H]1C` was tested. Which cytotoxicity call did it give?
Answer: The cytotoxicity call was “inactive”.

Question: For `COc1ccc(CN(C)C[C@@H]2OCCCC[C@H](C)Oc3ccc(NC(=O)Nc4ccc5c(c4)OCO5)cc3C(=O)N([C@@H](C)CO)C[C@H]2C)cc1`, which cytotoxicity call is on record?
Answer: The cytotoxicity call was “inactive”.

Question: Which cytotoxicity call does the source give for `C[C@H]1CN([C@@H](C)CO)C(=O)c2cccc(NC(=O)Nc3ccc(F)cc3)c2O[C@H]1CN(C)S(C)(=O)=O` here?
Answer: The cytotoxicity call was “inactive”.

Question: `C[C@H]1CCCCO[C@H](CN(C)C(=O)C2CCCCC2)[C@@H](C)CN([C@@H](C)CO)C(=O)c2cc(NC(=O)Nc3ccccc3)ccc2O1` was tested. Which cytotoxicity call did it give?
Answer: Its cytotoxicity call is “inactive”.

Question: Which cytotoxicity call does the source give for `C[C@H]1CN([C@@H](C)CO)C(=O)Cc2cc(NC(=O)Cc3cn(C)c4ccccc34)ccc2O[C@H]1CN(C)Cc1ccc(-c2ccccc2)cc1` here?
Answer: Its cytotoxicity call is “inactive”.

Question: How did the cytotoxicity call turn out when `CC(C)(C)NC[C@@H](O)CSc1nc(-c2ccc(C(N)=O)s2)cs1` was run?
Answer: Its cytotoxicity call is “inactive”.

Question: With `C[C@@H]1CN([C@@H](C)CO)C(=O)Cc2cc(NC(=O)Nc3ccc(F)cc3)ccc2O[C@@H]1CN(C)S(=O)(=O)c1cn(C)cn1` as the compound, how does the cytotoxicity call read?
Answer: The cytotoxicity call was “inactive”.

Question: For `C[C@H]1CN([C@@H](C)CO)C(=O)Cc2cc(NC(=O)Cc3ccccc3)ccc2O[C@H]1CN(C)S(=O)(=O)c1cccs1`, which cytotoxicity call is on record?
Answer: Its cytotoxicity call is “inactive”.

Question: With `C[C@@H]1CCCCO[C@@H](CN(C)S(=O)(=O)c2cccs2)[C@H](C)CN([C@H](C)CO)C(=O)c2cc(NC(=O)c3ccccc3)ccc2O1` as the compound, how does the cytotoxicity call read?
Answer: The cytotoxicity call was “active”.

Question: Which cytotoxicity call does the source give for `COc1ccc2c3c([nH]c2c1)[C@@H](CO)N(C[C@]13CCN(CC1)S(=O)(=O)C)C(=O)Nc1ccc(cc1)F` here?
Answer: Its cytotoxicity call is “inactive”.

Question: With `NC(=O)C1CCN(C(=O)c2ccc(NC3=N[C@H]4CS(=O)(=O)C[C@@H]4S3)cc2)CC1` as the compound, how does the cytotoxicity call read?
Answer: The cytotoxicity call was “inactive”.

Question: Which cytotoxicity call does the source give for `C[C@@H]1CN([C@H](C)CO)C(=O)c2cc(NS(=O)(=O)c3ccccc3)ccc2O[C@@H](C)CCCCO[C@H]1CN(C)S(=O)(=O)c1ccc(Cl)cc1` here?
Answer: Its cytotoxicity call is “active”.

Question: Which cytotoxicity call does the source give for `CN(C)CC#Cc1ccc([C@@H]2[C@H]3CN(C(=O)CN(C)C)CCCCN3[C@H]2CO)cc1` here?
Answer: Its cytotoxicity call is “inactive”.

Question: `COc1cc2c(cc1OC)CN(CCc1ccc(NC(=O)c3cccc4c(=O)c5cccc(OC)c5[nH]c34)cc1)CC2` was tested. Which cytotoxicity call did it give?
Answer: Its cytotoxicity call is “inactive”.

Question: How did the cytotoxicity call turn out when `CCC(c1ccc(O)cc1)C(CC)c1ccc(O)cc1` (stereo not drawn) was run?
Answer: Its cytotoxicity call is “inactive”.

Question: How did the cytotoxicity call turn out when `O=C(C[C@H]1C=C[C@H](NC(=O)c2ccc3c(c2)OCO3)[C@H](CO)O1)NCc1ccc(Oc2ccccc2)cc1` was run?
Answer: The cytotoxicity call was “inactive”.

Question: How did the cytotoxicity call turn out when `COc1ccc(cc1)CN1C[C@]2(CN(C2)S(=O)(=O)c2cn(cn2)C)c2c([nH]c3cc(ccc23)OC)[C@H]1CO` was run?
Answer: The cytotoxicity call was “inactive”.

Question: With `C[C@@H]1CCCCO[C@H](CN(C)Cc2ccc(C(=O)O)cc2)[C@H](C)CN([C@@H](C)CO)C(=O)c2cc(NC(=O)Nc3ccccc3)ccc2O1` as the compound, how does the cytotoxicity call read?
Answer: The cytotoxicity call was “inactive”.

Question: `CC(C)CC#Cc1ccc2c(c1)O[C@H](CN(C)Cc1cncnc1)[C@@H](C)CN([C@@H](C)CO)S2(=O)=O` was tested. Which cytotoxicity call did it give?
Answer: Its cytotoxicity call is “inactive”.

Question: For `Cc1cc2cc(C)nn2c(N)n1`, which cytotoxicity call is on record?
Answer: The cytotoxicity call was “inactive”.

Question: Which cytotoxicity call does the source give for `C[C@@H]1CCCCO[C@@H](CN(C)Cc2ccc(Cl)c(Cl)c2)[C@@H](C)CN([C@H](C)CO)C(=O)c2cc(NC(=O)C3CCCCC3)ccc2O1` here?
Answer: Its cytotoxicity call is “active”.

Question: `C[C@@H]1CN([C@@H](C)CO)C(=O)c2cccc(NC(=O)c3ccc(-c4nccs4)cc3)c2O[C@@H]1CN(C)Cc1ccc(Oc2ccccc2)cc1` was tested. Which cytotoxicity call did it give?
Answer: The cytotoxicity call was “inactive”.

Question: For `CC(C)NC(=O)Nc1ccc2c(c1)C(=O)N([C@H](C)CO)C[C@H](C)[C@@H](CN(C)S(=O)(=O)c1cn(C)cn1)OCCCC[C@H](C)O2`, which cytotoxicity call is on record?
Answer: The cytotoxicity call was “inactive”.

Question: `C[C@@H]1CCCCO[C@H](CN(C)Cc2ccc(Cl)c(Cl)c2)[C@@H](C)CN([C@H](C)CO)C(=O)c2cc(NS(=O)(=O)c3ccc(Cl)cc3)ccc2O1` was tested. Which cytotoxicity call did it give?
Answer: The cytotoxicity call was “active”.

Question: `COC(=O)C(CC#Cc1ccc2c(c1)[C@]1(C(=O)N2)[C@H](c2ccc(O)cc2)N2[C@H](c3ccccc3)[C@H](c3ccccc3)OC(=O)[C@H]2[C@@H]1C(=O)NC[C@H](O)c1ccccc1)C(=O)OC` was tested. Which cytotoxicity call did it give?
Answer: The cytotoxicity call was “inactive”.

Question: How did the cytotoxicity call turn out when `C[C@@H]1CN([C@H](C)CO)C(=O)c2cccc(NS(=O)(=O)c3ccc(Cl)cc3)c2O[C@@H]1CN(C)Cc1ccc(C(F)(F)F)cc1` was run?
Answer: Its cytotoxicity call is “inactive”.

Question: For `C#CC1(O)CCC2C3CCc4cc(O)ccc4C3CCC21C` (stereo not drawn), which cytotoxicity call is on record?
Answer: The cytotoxicity call was “active”.

Question: With `Cc1ccc(S(=O)(=O)Nc2ccc3c(c2)C(=O)N([C@H](C)CO)C[C@@H](C)[C@H](CN(C)Cc2ccc(Cl)c(Cl)c2)OCCCC[C@H](C)O3)cc1` as the compound, how does the cytotoxicity call read?
Answer: The cytotoxicity call was “active”.

Question: Which cytotoxicity call does the source give for `C[C@@H]1CN([C@@H](C)CO)C(=O)c2cccc(NC(=O)Nc3ccc(C(F)(F)F)cc3)c2O[C@H]1CN(C)Cc1ccc(Cl)c(Cl)c1` here?
Answer: Its cytotoxicity call is “active”.

Question: `Cc1noc(C)c1NC(=O)Nc1cccc2c1O[C@H](CN(C)C(=O)NC(C)C)[C@H](C)CN([C@@H](C)CO)C2=O` was tested. Which cytotoxicity call did it give?
Answer: The cytotoxicity call was “inactive”.

Question: `C[C@@H]1CN([C@H](C)CO)C(=O)c2cc(NC(=O)c3ccccc3)ccc2O[C@@H](C)CCCCO[C@H]1CN(C)Cc1ccc2c(c1)OCO2` was tested. Which cytotoxicity call did it give?
Answer: The cytotoxicity call was “active”.

Question: How did the cytotoxicity call turn out when `CC(C)NC(=O)Nc1ccc2c(c1)C(=O)N([C@@H](C)CO)C[C@H](C)[C@@H](CN(C)S(=O)(=O)c1cn(C)cn1)OCCCC[C@H](C)O2` was run?
Answer: The cytotoxicity call was “inactive”.

Question: With `C=CCOC(=O)[C@H]1[C@@H]2C(=O)O[C@@H](c3ccccc3)[C@@H](c3ccccc3)N2[C@@H](c2ccc(OCCOC(=O)[C@@H]3C[C@@H]4C(=O)N[C@@H](CC(C)C)C(=O)N4[C@@H]3c3cccc(OCCO)c3)cc2)[C@]12C(=O)Nc1ccc(I)cc12` as the compound, how does the cytotoxicity call read?
Answer: The cytotoxicity call was “inactive”.
